Bioassay records from PubChem.
Hits are enriched below; roughly 1.4% of the tested compounds scored in any of these assays.
ZTA counter: counter-screen for EBNA-1 inhibitors: inhibitors of Epstein-Barr virus ZTA; 320,000 tested, 0.15% active; ZTA-DNA binding, fluorescence polarization; inhibition, % at 11 µM; P03206; in the data active = inhibition above about 33%
Target sequence (P03206 whole entry, looked up): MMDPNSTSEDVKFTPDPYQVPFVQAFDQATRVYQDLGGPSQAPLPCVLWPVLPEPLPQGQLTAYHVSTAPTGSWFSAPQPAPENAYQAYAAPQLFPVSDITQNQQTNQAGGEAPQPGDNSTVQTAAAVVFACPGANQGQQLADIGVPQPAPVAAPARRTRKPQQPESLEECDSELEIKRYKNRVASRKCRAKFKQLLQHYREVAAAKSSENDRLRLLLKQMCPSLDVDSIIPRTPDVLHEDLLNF
LYPLA1 counter: blocks human lysophospholipase 1, a PME1 counter-screen. recombinant LYPLA1, FP-Rh probe fluorescence polarization. inhibition, % at 5.9 µM. 320,000 tested, 0.16% active. AID 2174;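 active = inhibition above the mean of all tested compounds plus 3 SD, set per campaign, cut at about 14% in these data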;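 note: inhibitors block serine hydrolase probe labeling of LYPLA1 so polarization falls; 0% = enzyme with DMSO and 100% = wells lacking LYPLA1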
Target sequence (O75608 whole entry, looked up): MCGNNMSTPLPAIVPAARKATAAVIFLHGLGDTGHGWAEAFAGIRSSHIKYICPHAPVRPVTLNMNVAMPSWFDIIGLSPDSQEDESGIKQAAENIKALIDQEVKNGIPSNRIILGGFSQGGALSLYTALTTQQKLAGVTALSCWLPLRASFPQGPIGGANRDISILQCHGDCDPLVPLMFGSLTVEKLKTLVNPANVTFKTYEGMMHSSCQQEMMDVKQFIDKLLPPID
EBNA-1 inh: blocks EBNA-1 binding to DNA. EBNA-1 DNA binding, fluorescence polarization. inhibition, % at 14.8 µM. 300,000 tested, 0.34% active; in the data active = inhibition above about 28%
LANA-H2A inh: blocks KSHV LANA binding to histone H2A/H2B; inhibition, % (no concentration beside the values); 320,000 tested, 0.6% active; cell-free LANA-H2A/H2B peptide, fluorescence polarization; AID 2629; in the data active = inhibition mostly above about 10%, no sharp cut-off; inactive = mostly below about 6.7%
LYPLA2 inh: counter-screen for PME1 inhibitors: inhibitors of human LYPLA2. inhibition, % at 5.9 µM. 320,000 tested, 0.38% active. recombinant LYPLA2, FP-Rh probe fluorescence polarization;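 active = inhibition above the screen-wide mean plus 3 SD, limit set per campaign, cut at about 26% in these data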;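 note: 0% = LYPLA2 with DMSO and 100% = wells lacking LYPLA2 enzyme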
* marks the source's active call; other numbers are inactive results; x = no result given; + = active, no number; ! = repeats disagree.

SMILES	ZTA counter	LYPLA1 counter	EBNA-1 inh	LANA-H2A inh	LYPLA2 inh
O=C(Nc1ccccc1Br)C1CC(=O)N(c2ccc3c4c(cccc24)CC3)C1 (stereo unspecified)	23.8	-4.5	3.0	-2.8	-7.4
COc1ccc(C)cc1NC(=O)CSc1nnc2ccc(-c3ccncc3)nn12	-11.8	0.5	7.9	-1.9	1.5
Cc1ccc(S(=O)(=O)Nc2ccccc2C(=O)N2CCN(C)CC2)cc1	7.9	-0.9	13.3	102.3*	12.3
Cc1ccc(-n2nc3c(c2NC(=O)c2ccc4c(c2)OCO4)CS(=O)(=O)C3)cc1	-10.2	-3.8	-4.2	-2.1	-2.9
O=C(Cn1ccccc1=O)Nc1ccc(Cl)c(S(=O)(=O)N2CCCCC2)c1	1.9	1.2	x	3.0	6.6
CC(C)Cn1c(N)c(C(=O)NCC2CCCO2)c2nc3ccccc3nc21 (stereo unspecified)	4.1	-2.0	5.4	3.7	-9.2
COc1cccc(CNC(=O)CCCCCn2c(=S)[nH]c3ccc(N4CCOCC4)cc3c2=O)c1	-0.6	-2.7	12.2	x	-2.7
CC(C)CC(=O)NC(=S)Nc1cc(C(F)(F)F)ccc1N1CCOCC1	6.6	-2.5	1.3	6.8	12.7
O=S(=O)(NC1=NCCCCC1)c1ccc(Cl)cc1	-0.5	2.0	-9.0	+	4.4
CN(C)CCCNc1ncnc2c1cnn2-c1ccccc1	1.2	2.3	-5.0	13.6*	8.8
CC(=O)c1cnc(-c2ccccn2)s1	-2.2	-0.8	-2.5	18.0*	-3.9
Cc1cc(OCC(=O)NC(C)c2ccccc2)ccc1[N+](=O)[O-] (stereo unspecified)	2.9	4.0	-0.7	-2.1	3.5
O=C(CN1C(=O)CSc2ccc(S(=O)(=O)N3CCCCC3)cc21)NCc1ccccc1	4.4	5.3	-10.6	56.1*	-0.5
O=C(NCc1ccco1)C1CCC(N2C(=O)c3ccccc3C2=O)CC1 (stereo unspecified)	1.5	-1.3	2.2	23.3*	2.4
COCCNC(=S)N/N=C(\C)c1cccc(OC)c1	-7.0	3.1	-5.9	1.4	3.9
Cc1ncc([N+](=O)[O-])n1CC(=O)N/N=C/c1ccccc1F	1.4	0.2	11.6	0.3	-1.2
O=C(OCCN1C(=O)c2cccc3c(N4CCOCC4)ccc(c23)C1=O)c1ccc(Cl)cc1Cl	-7.8	-9.6	-3.0	30.1*	-16.7
COc1ccc(C(=O)Nc2nc3ccccc3c(=O)[nH]2)cc1	6.2	-6.5	7.0	39.8*	-12.2
COc1ccc(OC)c(NC(=O)NNC(=O)COc2ccc(F)cc2F)c1	-25.5	-2.4	-4.0	-1.6	0.1
COc1ccccc1NC(=O)Cn1c([N+](=O)[O-])cnc1C	-7.0	2.3	-3.1	1.9	25.5
COc1ccc(NC(=O)NCCCCc2ccccc2)c(OC)c1	5.0	-1.1	9.2	1.3	1.9
c1ccc(Nc2ccccn2)nc1	16.4	-4.8	9.4	8.3*	-7.2
CNc1cncc(C(=O)O)c1	-18.7	-1.9	42.0*	3.9	2.6
Oc1ccc2nnc3c(Br)cnn3c2c1	4.0	0.6	-0.5	19.4*	1.8
Cc1ccc(C(=O)COC(=O)CSc2cccc3cccnc23)c(C)c1	-10.6	-0.4	-0.2	16.7*	4.6
SMILES	ZTA counter	LYPLA1 counter	EBNA-1 inh	LANA-H2A inh	LYPLA2 inh
CSCCC(NS(=O)(=O)c1ccccc1F)C(=O)NCCCn1nc(C)cc1C (stereo unspecified)	-10.1	3.0	-15.1	6.0	-0.1
C#CCN1C(=O)C2(OCCO2)c2ccccc21	-7.4	1.7	-2.7	-8.4	-1.6
O=C(CNC(=O)c1ccccc1F)NCCN1C(=O)S/C(=C\c2ccc3c(c2)OCO3)C1=O	-7.2	0.1	x	28.0*	1.4
CN(C(=O)COc1ccc(Cl)cc1Br)C1CCCCC1	0.6	-2.2	3.9	53.0*	12.4
CCC(C(=O)NNC(=O)c1cnccn1)c1ccccc1 (stereo unspecified)	-32.7	1.1	-2.2	1.5	2.9
Cc1cc(S(=O)(=O)Nc2ccc(C(=O)NCc3ccncc3)cc2)ccc1F	1.5	-0.8	-7.4	5.2	-6.0
COc1ccc(C(CNC(=O)COc2c(C)cc(C)cc2C)N2CCOCC2)cc1 (stereo unspecified)	-12.8	-3.4	x	-2.6	5.9
COC(=O)c1ccccc1NC(=O)CN1C(=O)C2CCCN2c2ncc(Cl)cc21 (stereo unspecified)	3.3	-11.6	3.7	-2.7	-26.9
CCCCN(C(=O)C(C)N1C(=O)c2ccccc2C1=O)c1c(N)n(CC(C)C)c(=O)[nH]c1=O (stereo unspecified)	10.4	-1.1	x	13.6*	-6.9
O=C(CC1CCCC1)Nc1ccc(Cl)c(S(=O)(=O)N2CCOCC2)c1	x	x	x	2.0	x
CN(C(=O)CN1C(=O)S/C(=C\c2ccc(Cl)cc2)C1=O)C1CCS(=O)(=O)C1 (stereo unspecified)	15.8	-0.8	-12.5	11.3*	-6.1
CCCCN(C)CCNC(=O)CN1C(=O)CSc2ccc(S(=O)(=O)N3CCCC3)cc21	-0.7	-4.8	-8.6	19.4*	-1.5
CN(C)c1ccc(N=Cc2cccn2C)cc1	+	-0.3	+	-2.9	3.9
Cc1ccccc1NC(=O)Cn1c([N+](=O)[O-])cnc1C	-17.6	3.6	4.3	1.9	18.3
NCCN1C(=O)S/C(=C\c2ccc3c(c2)OCO3)C1=O	-11.2	1.5	-2.4	0.2	2.7
CC(C)CC(NC(=O)C(NC(=O)OC(C)(C)C)C(C)C)C(=O)NC(CCC(=O)OCc1ccccc1)C(N)=O (stereo unspecified)	-17.5	-5.5	-10.2	21.0*!	-8.4
O=C(c1ccc(Br)o1)N1CCN(C/C=C/c2ccccc2)CC1	-14.5	3.8	-6.6	-2.3	5.2
COc1cc(C2Nc3ccc4ncccc4c3C3=C2C(=O)CCC3)cc(OC)c1OC (stereo unspecified)	5.8	-1.8	-11.9	1.0	-7.2
Cc1c(NC(=O)c2cc(-c3ccco3)on2)c(=O)n(-c2ccccc2)n1C	-7.4	-0.5	-2.8	-3.1	-3.1
COc1ccc(-c2cc(CCCC(=O)NCCc3ccccc3)no2)cc1	6.2	-0.8	-9.4	-2.3	4.7
O=C(Cc1ccc(F)cc1)N1CCN(c2ccc([N+](=O)[O-])cc2)CC1	x	x	x	1.2	x
O=C(O)c1ccc(Cl)c(S(=O)(=O)Nc2cccc(C(=O)Nc3cccc(C(F)(F)F)c3)c2)c1	-4.6	-16.9	9.5	69.6*	-18.2
COCCOc1nc2c(c(=O)n(C)c(=O)n2C)n1CCc1ccccc1	10.2	-3.4	-16.5	11.0*	-7.9
